Values without a mark were called inactive. For some assays here: Potency and affinity values are given separately. Active and inactive are the calls of the source. No rule for the calls is given here.
How the values were obtained:
[1] = Ebola virus entry assay, green fluorescence channel
[2] = Ebola virus entry assay, blue channel fluorescence
[3] = Ebola virus entry assay, ratio channel
[4] = Ebola virus entry assay, reporter ratio channel; Channel type: primary
For efficacy in this document: 0% is about no effect.

| Structure (SMILES) | efficacy [1] [%] | AC50 [2] | AC50 [3] | AC50 [4] | outcome [3] |
| --- | --- | --- | --- | --- | --- |
| COc1ccccc1N1CCN(CC(O)COc2cccc3ccccc23)CC1 (stereo unspecified) | -101 | 28.2 µM (active) | 12.6 µM (active) | 12.6 µM (active) | – |
| CCCCN(CCCC)CC(O)c1cc(Cl)cc2c1-c1ccc(Cl)cc1/C2=C/c1ccc(Cl)cc1 (stereo unspecified) | 120 | 39.8 µM (active) | 39.8 µM (active) | 39.8 µM (active) | – |
| CCC(=O)C(CCN(C)C)(c1ccccc1)c1ccccc1 | 68.8 | 28.2 µM (active) | 31.6 µM (active) | 31.6 µM (active) | – |
| CN1CCN(C2=Nc3ccccc3Sc3ccc(Cl)cc32)CC1 | 66 | 39.8 µM (active) | – | 39.8 µM (active) | inactive |
| CCOC(=O)Cn1cccc1-c1nc(-c2ccc(OC)cc2)c(-c2ccc(OC)cc2)s1 | 34.5 | 0.708 µM (active) | 0.708 µM (active) | 0.708 µM (active) | – |
| CCCCNc1ccc(C(=O)OCCN(CC)CC)cc1 | 87.1 | 39.8 µM (active) | 22.4 µM (active) | 22.4 µM (active) | – |
| Oc1cccc(-c2c3nc(c(-c4cccc(O)c4)c4ccc([nH]4)c(-c4cccc(O)c4)c4nc(c(-c5cccc(O)c5)c5ccc2[nH]5)CC4)C=C3)c1 | 82.1 | 20 µM (active) | 22.4 µM (active) | 22.4 µM (active) | – |
| C[C@@H]1CCC[C@H](C)N1CCCC(O)(c1ccccc1)c1ccccn1 (stereo partly specified) | 81.9 | 25.1 µM (active) | 22.4 µM (active) | 22.4 µM (active) | – |
| O=C(CCCN1CCC(n2c(=O)[nH]c3ccccc32)CC1)c1ccc(F)cc1 | 109 | 25.1 µM (active) | 25.1 µM (active) | 25.1 µM (active) | – |
| Cc1ccc2c(Br)cc(Br)c(O)c2n1 | 99.5 | 35.5 µM (active) | 39.8 µM (active) | 39.8 µM (active) | – |
| CO[C@@H]1[C@@H](OC)[C@H](C)[C@@](O)(CC(=O)O)O[C@H]1[C@H](C)[C@H]1O[C@@]2(CC[C@@](C)([C@H]3CC[C@@](C)([C@@H]4O[C@@H]([C@H]5O[C@](C)(O)[C@H](C)C[C@@H]5C)C[C@@H]4OC4C[C@H](OC)[C@@H](OC)[C@H](C)O4)O3)O2)C[C@H](O)[C@H]1C (stereo partly specified) | -69.9 | 1.58 µM (active) | 1 µM (active) | 1 µM (active) | – |
| CCOc1ccccc1O[C@H](c1ccccc1)[C@H]1CNCCO1 | 89.3 | 14.1 µM (active) | 15.8 µM (active) | 15.8 µM (active) | – |
| CN(C(=O)CN(CCO)CC(=O)N(C)C(C)(C)Cc1ccccc1)C(C)(C)Cc1ccccc1 | 43.4 | 7.94 µM (active) | 5.62 µM (active) | 5.62 µM (active) | – |
| CCCCC1C(=O)N(c2ccccc2)N(c2ccc(O)cc2)C1=O (stereo unspecified) | 73.1 | 28.2 µM (active) | – | 39.8 µM (active) | inactive |
